Assay results reported in PubChem BioAssay (NCATS).
Records with an inconclusive call do not appear. Active and inactive are the calls of the source. Calls follow the shape of the dose curve; as a rule, active = well fitted curve in the direction sought with a large enough effect; inconclusive = small, poorly fitted or top-dose-only effect, or another doubt; inactive = no such curve, though single readings can be large; an effect the other way counts as inactive or inconclusive.

Key:
[1] = qHTS to identify inhibitors of the type 1 interferon - major histocompatibility complex class I in skeletal muscle: primary screen against the NCATS LOPAC collection (AID 1347405);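 also: human myoblasts with HiBiT tag on endogenous HLA-B stimulated by IFN-beta; lytic HiBiT luminescence reporting HLA-B protein level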
In short: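 HLA-B HiBiT myoblasts, IFN-b 4 ng/ml, dexamethasone-free medium; compounds 7-pt 1:4.3 titration, top 46 uM final; 24 h at 37 C; Nano-Glo HiBiT lytic reagent, 10 min RT, luminescence.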

[2] = qHTS for inhibitors of adenylyl cyclases using a fission yeast platform: a pilot screen against the NCATS LOPAC library (AID 1347410)
In short: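 S. pombe CHP2027 (AC9-GNAS-PDE4D2) carrying a PKA-repressed fbp1-GFP reporter was exposed to LOPAC compounds (final up to 57 µM) for 18 h at 30C in the dark, in EMM with histidine, lysine and uracil; GFP gain-of-signal read by laser scanning cytometry.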

[3] = Validation qHTS assay for inhibitors of Activation Induced Cytidine Deaminase (AID): UDG Counterscreen signal (AID 1347427)
In short: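 Fluorescence at 560 nm excitation, 665 nm emission reports UDG signal after 250 mM NaOH (2x) addition and 30 min. Enzymes (AID 1 uM, UDG 2 U/mL, at 4/3x) preincubated 10 min with compound, then 4 h with 4x 250 nM DJC20/DJC23 substrate at room temperature.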

Measured: Potency

OC[C@H]1NC[C@@H](O)[C@@H]1O
inactive: all assays above

Cc1nc2n(c(=O)c1CCN1CCC(c3noc4cc(F)ccc34)CC1)CCCC2O (configuration not stated)
inactive: all assays above

O=C(O)Cc1ccc(O)c(O)c1
inactive: all assays above

NCC(O)C1CCCCCCC1 (configuration not stated)
inactive: all assays above

CCCCCCC/C=C\CCCCCCCCC(=O)O
inactive: all assays above

CC(=O)O[C@H]1Cc2ccccc2N(C(N)=O)c2ccccc21
inactive: all assays above

NCCC1CCCC(CCN)N1 (configuration not stated)
inactive: all assays above

COc1ccccc1N1CCN(CCCCNC(=O)c2ccc3ccccc3c2)CC1
inactive: all assays above

O=C(O)C1=CCNCC1
inactive: all assays above

Nc1nc2[nH]c(=O)cnc2c(=O)[nH]1
inactive: all assays above

NC1CONC1=O (configuration not stated)
inactive: all assays above

O=C(O)/C(=C/c1c(C(=O)O)[nH]c2cc(Cl)cc(Cl)c12)c1ccccc1
inactive: all assays above

CCCC(=O)NCCc1c2n(c3ccc(OC)cc13)CCCc1ccccc1-2
inactive: all assays above

O=c1onc2n1-c1cc(Br)ccc1OC2
inactive: all assays above

CSC(=N)N
inactive: all assays above

N=C(N)SCCc1cnc[nH]1
inactive: all assays above

CC(C)[C@@H]1CC[C@@H](C)C[C@@H]1P(=O)(c1ccccc1)c1ccccc1
inactive: all assays above

CNc1cc(NS(=O)(=O)c2ccc(N)cc2)nc(NC)n1
inactive: all assays above

C[C@H]1CC2C3CCC4=CC(=O)C=C[C@]4(C)[C@@]3(Cl)[C@@H](O)C[C@]2(C)[C@@]1(O)C(=O)CO (some centres not stated)
inactive: all assays above

NC(N)=N[C@@H](CCC(=O)O)C(=O)O
inactive: all assays above

COc1ccc(CCN(C)CCc2ccc(OC)c(OC)c2)cc1OC
inactive: all assays above

O=C(O)c1ccccc1Nc1cccc(OCc2ccc3ccccc3n2)c1
inactive: all assays above

C[C@H](O)C(=O)C1=Nc2c(nc(N)[nH]c2=O)NC1
inactive: all assays above

N[C@@H](CCC(=O)N[C@H](CSN=O)C(=O)NCC(=O)O)C(=O)O
inactive: all assays above
